Calls of active or inactive are those of the source. Unless noted, no rule for the calls is given here.
Experiments:
[1] = HepG2 liver cancer cell viability effects, profiling panel, resazurin fluorescence, 24 h, PK04 Diversity Set (AID 1172); conditions: higher = more signal
[2] = basal S. cerevisiae growth modulation, no modifier, primary screen, OD600, strain BY4716, 24 h, basal condition (AID 1173); conditions: OD600, 24 h, higher = more signal, called active from +8 up or from −8 down
[3] = MM1S myeloma cell viability, profiling panel, resazurin fluorescence, basal, 24 h, PK04 Diversity Set (AID 1174); conditions: higher = more signal, called active from +8 up or from −8 down;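 also: MM1S multiple myeloma cell line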
[4] = target: Dihydroorotate dehydrogenase (quinone), mitochondrial (Plasmodium falciparum (isolate 3D7)) (UniProt Q08210); assay: PfDHODH enzyme inhibitors, primary screen, biochemical, C-terminal His tag, absorbance 600 nm (AID 1175); conditions: DCIP absorbance 600 nm, higher = more signal, called active from +8 up or from −8 down;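 also: recombinant parasite enzyme with a five histidine tag at its C terminus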
[5] = P. aeruginosa biofilm formation inhibitors, primary screen, strain PAO1, LB-PBS medium, absorbance 600 nm (AID 1176); conditions: P. aeruginosa PAO1 growth/biofilm, A600, 12 h; higher = more signal
[6] = S. cerevisiae RM11-1a growth modifiers, primary screen, strain RM11-1a, OD600, basal, 24 h (AID 1177); conditions: OD600, 24 h, higher = more signal, called active from +8 up or from −8 down;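 also: cultures grown under basal conditions with no added stressor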
[7] = E. coli acrAB mutant growth effects, primary screen, E. coli filamentation inducers, strain DRC39, OD650, 24 h (AID 1178); conditions: higher = more signal, called active from +8 up or from −8 down;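 also: growth measured as culture turbidity by optical density at 650 nm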
[8] = E. coli acrAB mutant growth effects, primary screen, E. coli filamentation inducers, strain DRC39, OD650, 48 h (AID 1179);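 also: screen aims at cell division blockers that make cells filament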; conditions: E. coli DRC39 delta-acrAB growth, higher = more signal, called active from +8 up or from −8 down
[9] = RPMI8226 myeloma cell viability, profiling panel, resazurin fluorescence, basal, 24 h, PK04 Diversity Set (AID 1180); conditions: higher = more signal;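 also: RPMI8826 multiple myeloma cell line at 5000 cells per well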
[10] = target: E3 ubiquitin-protein ligase XIAP (Homo sapiens) (UniProt P98170); assay: XIAP binders, primary screen, biophysical, small-molecule microarray, fluorescence 635 nm (AID 1181); conditions: small-molecule microarray binding, higher = more signal;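 also: score merges 667 nm emission and signal to noise over triplicate slides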
[11] = tested on: XIP peptide (Xip251-270) binding; assay: small-molecule binders of XIP peptide, primary screen, biochemical, small-molecule microarray, fluorescence 635/667 nm, 0.1 µg/mL protein (AID 1182); conditions: fluorescent protein binding, 635 nm, higher = more signal, called active from +8 up or from −8 down
XIP peptide (Xip251-270) = assay: small-molecule binders of XIP peptide, primary screen, biochemical, small-molecule microarray, fluorescence 635/667 nm, 0.5 µg/mL protein (AID 1183); conditions: small-molecule microarray binding, fluorescence 635 nm; higher = more signal
[12] = Plasmodium falciparum growth inhibition, primary screen, strain 3D7, DAPI fluorescence, 100 nL (AID 1184);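 also: parasites grown inside human red blood cells in medium with human serum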; conditions: P. falciparum 3D7 growth, 3 d, higher = more signal
[13] = target: Homeobox protein Hox-A13 (Mus musculus) (UniProt Q62424); assay: inhibitors of HoxA13-DNA binding, primary screen, biochemical, fluorescence polarization, labeled oligonucleotide (AID 1185); conditions: 15 min, higher = more signal, called active from +8 up or from −8 down
Homeobox protein Hox-A13 (Mus musculus), sequence (Q62424 whole entry, looked up): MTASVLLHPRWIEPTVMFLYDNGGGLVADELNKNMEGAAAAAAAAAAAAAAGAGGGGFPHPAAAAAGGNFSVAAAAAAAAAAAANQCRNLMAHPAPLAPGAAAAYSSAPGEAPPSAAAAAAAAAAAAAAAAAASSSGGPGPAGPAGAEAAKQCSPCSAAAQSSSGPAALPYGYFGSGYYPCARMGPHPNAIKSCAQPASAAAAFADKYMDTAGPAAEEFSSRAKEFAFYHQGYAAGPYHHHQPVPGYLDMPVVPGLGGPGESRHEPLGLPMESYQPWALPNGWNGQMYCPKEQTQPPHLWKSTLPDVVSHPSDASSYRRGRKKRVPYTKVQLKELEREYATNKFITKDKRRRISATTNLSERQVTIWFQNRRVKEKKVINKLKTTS

E3 ubiquitin-protein ligase XIAP (Homo sapiens), sequence (P98170 whole entry, looked up): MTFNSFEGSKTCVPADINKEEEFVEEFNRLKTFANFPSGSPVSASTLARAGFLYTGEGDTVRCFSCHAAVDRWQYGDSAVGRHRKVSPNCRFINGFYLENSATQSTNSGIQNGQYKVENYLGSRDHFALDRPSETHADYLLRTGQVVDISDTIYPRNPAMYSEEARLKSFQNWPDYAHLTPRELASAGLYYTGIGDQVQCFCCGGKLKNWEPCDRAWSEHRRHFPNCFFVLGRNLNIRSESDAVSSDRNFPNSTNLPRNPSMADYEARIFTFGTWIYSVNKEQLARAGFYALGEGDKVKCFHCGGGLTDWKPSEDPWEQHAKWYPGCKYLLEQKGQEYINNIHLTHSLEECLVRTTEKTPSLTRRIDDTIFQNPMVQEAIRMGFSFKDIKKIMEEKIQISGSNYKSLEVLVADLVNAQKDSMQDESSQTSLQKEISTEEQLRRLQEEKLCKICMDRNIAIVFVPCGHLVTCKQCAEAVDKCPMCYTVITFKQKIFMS
Dihydroorotate dehydrogenase (quinone), mitochondrial (Plasmodium falciparum (isolate 3D7)), sequence (Q08210 whole entry, looked up): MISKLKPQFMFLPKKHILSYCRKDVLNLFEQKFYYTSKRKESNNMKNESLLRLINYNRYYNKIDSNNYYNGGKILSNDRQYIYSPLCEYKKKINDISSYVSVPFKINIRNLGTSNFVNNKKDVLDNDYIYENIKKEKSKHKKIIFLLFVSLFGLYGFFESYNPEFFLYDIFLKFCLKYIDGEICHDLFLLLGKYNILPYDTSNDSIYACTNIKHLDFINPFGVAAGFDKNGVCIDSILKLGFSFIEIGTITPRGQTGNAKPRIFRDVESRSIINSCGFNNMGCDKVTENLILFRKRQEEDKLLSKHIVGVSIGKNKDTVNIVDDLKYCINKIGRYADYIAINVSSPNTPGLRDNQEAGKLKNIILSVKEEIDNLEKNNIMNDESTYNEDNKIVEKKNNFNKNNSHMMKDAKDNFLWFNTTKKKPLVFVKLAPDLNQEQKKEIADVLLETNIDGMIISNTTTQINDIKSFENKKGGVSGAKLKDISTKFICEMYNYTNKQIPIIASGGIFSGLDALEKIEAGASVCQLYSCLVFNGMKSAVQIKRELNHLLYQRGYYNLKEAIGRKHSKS

SMILES	z-score [1]	z-score [2]	z-score [3]	composite z-score [4]	z-score [5]	z-score [6]	z-score [7]	z-score [8]	z-score [9]	composite z-score [10]	composite z-score [11]	composite z-score (XIP peptide (Xip251-270))	z-score [12]	z-score [13]
C[C@@H]1C=CCC(=O)OC[C@H](C)C(=O)N[C@@H](C)C(=O)OC1	0.29	0.128 (inactive)	0.617 (inactive)	0.474 (inactive)	-0.537 (inactive)	0.317 (inactive)	0.6 (inactive)	0.879 (inactive)	0.361	-0.113	0.0195 (inactive)	-0.059	-0.207	0.442 (inactive)
CC=CC1=C(CO)[C@H](O)[C@H]2O[C@H]2[C@H]1O	-0.557	0.977 (inactive)	-0.667 (inactive)	0.439 (inactive)	-0.47 (inactive)	0.618 (inactive)	-0.227 (inactive)	-0.299 (inactive)	0.0421	0.0774	-0.461 (inactive)	-0.229	0.337	-0.532 (inactive)
COc1cccc([C@@H]2Oc3ccc(Br)cc3C(=O)[C@H]2O)c1	-0.41	-14.5 (active)	-1.99 (inactive)	-0.071 (inactive)	-0.0782 (inactive)	-0.361 (inactive)	0.255 (inactive)	0.139 (inactive)	-1.02	-0.391	2.46 (inactive)	0.181	0.988	-1.54 (inactive)
C[C@H](c1ccccc1)N1C(=O)[C@H]2[C@@H]3C(=CC[C@H]2C1=O)C(=O)[C@H]1O[C@H]1[C@H]3O	-2.54	-3.82 (inactive)	-8.01 (active)	-1.74 (inactive)	-0.993 (inactive)	-0.141 (inactive)	0.144 (inactive)	0.494 (inactive)	-5.33	0.288	-0.584 (inactive)	0.008	-1.23	-6.83 (inactive)
COC(=O)C1=C(C)[C@@H](O)[C@@H](C)[C@H](c2c(OC)c(OC)c(C)c(OC)c2OC)O1	-0.359	-0.195 (inactive)	-0.46 (inactive)	-0.218 (inactive)	0.368 (inactive)	0.0467 (inactive)	0.0595 (inactive)	-0.0569 (inactive)	-0.529	0.0101	-0.252 (inactive)	0.562	-0.717	-0.388 (inactive)
COc1ccc(OC[C@H]2Cc3c(-c4ccccc4)nc4c(c3CO2)CN(CCOc2ccccc2)CC4)cc1	-0.376	-2.37 (inactive)	-0.0593 (inactive)	-3.16 (inactive)	-0.765 (inactive)	-0.314 (inactive)	-1.17 (inactive)	-0.458 (inactive)	0.578	-0.111	1.22 (inactive)	0.71	-1.34	-2.66 (inactive)
CC(=O)OC[C@H]1O[C@H](C#CCCCc2ccccc2)C=C[C@@H]1OC(C)=O	-0.22	-2.31 (inactive)	-4.16 (inactive)	-0.791 (inactive)	-0.0569 (inactive)	0.291 (inactive)	0.387 (inactive)	-0.0416 (inactive)	-2.47	0.072	1.05 (inactive)	0.505	-0.107	-5.95 (inactive)
CCOC(=O)[C@H](Cc1ccccc1)NC(=O)CCC1CC(OC(=O)NCc2ccc3c(c2)OCO3)CC2(CCCC(COC(=O)NCC3CCCCC3)O2)O1 (some centres not stated)	1.19	-0.653 (inactive)	0.625 (inactive)	-0.0475 (inactive)	-0.695 (inactive)	0.104 (inactive)	0.0066 (inactive)	0.216 (inactive)	0.419	0.257	-0.292 (inactive)	0.646	-1.96	-2.6 (inactive)
CCOC(=O)[C@H](Cc1ccccc1)NC(=O)CCC1CC(OC(=O)NCc2ccc3c(c2)OCO3)CC2(CCCC(COC(=O)NCc3ccccc3)O2)O1 (some centres not stated)	0.966	-0.0513 (inactive)	0.637 (inactive)	0.208 (inactive)	0.0858 (inactive)	0.864 (inactive)	0.703 (inactive)	1.22 (inactive)	0.676	-0.0089	-0.148 (inactive)	0.389	-1.76	-0.513 (inactive)
CCOC(=O)NN=C1C[C@@H](O)[C@@H](O)[C@@H]2[C@@H]3C(=O)N(C4CCCCC4)C(=O)[C@@H]3CC[C@@H]12	-0.252	0.126 (inactive)	-0.292 (inactive)	-1.71 (inactive)	0.283 (inactive)	-0.845 (inactive)	-0.959 (inactive)	-0.499 (inactive)	-0.145	-0.102	0.311 (inactive)	0.101	1.51	-0.86 (inactive)
CCCNC(=O)OC[C@H]1O[C@H](CCON=CC[C@@H]2C=C[C@H](OC(C)=O)[C@@H](COC(C)=O)O2)C=C[C@@H]1Oc1ccc(OC)cc1	0.261	1.4 (inactive)	-0.387 (inactive)	-0.584 (inactive)	0.0282 (inactive)	0.394 (inactive)	0.426 (inactive)	-0.371 (inactive)	0.477	-0.128	0.27 (inactive)	0.512	-0.133	-6.56 (inactive)
C[C@@H]1CC[C@H]2C(=O)O[C@H](COc3ccc(C(C)(C)C)cc3)CN2[C@H]1c1ccc(Br)cc1	0.182	0.789 (inactive)	0.837 (inactive)	0.702 (inactive)	0.18 (inactive)	1.71 (inactive)	-0.474 (inactive)	-0.438 (inactive)	1.12	-0.0118	-0.418 (inactive)	0.769	-0.407	1.23 (inactive)
COc1ccc(O[C@H]2C=C[C@@H](c3ccccc3)O[C@@H]2COC(=O)CCC(C)=NOC[C@@H](C)[C@H](OCc2ccccc2)C(C)C)cc1	0.85	0.445 (inactive)	0.24 (inactive)	-0.926 (inactive)	-0.598 (inactive)	0.659 (inactive)	0.394 (inactive)	-0.9 (inactive)	0.0668	0.552	0.294 (inactive)	-0.794	-0.925	-0.43 (inactive)
O=C1[C@H]2[C@H]3[C@H](O)[C@H](O)CC(=NOC[C@@H](O)COCc4ccco4)[C@H]3CC[C@H]2C(=O)N1c1cccc(Oc2ccccc2)c1	0.957	0.22 (inactive)	-0.654 (inactive)	-0.365 (inactive)	0.741 (inactive)	-0.183 (inactive)	0.916 (inactive)	1.33 (inactive)	-0.192	-0.295	0.283 (inactive)	0.638	0.499	0.338 (inactive)
COc1ccc(O[C@H]2C=C[C@@H](c3ccccc3)O[C@@H]2COC(=O)N2CCCCC2)cc1	0.54	0.666 (inactive)	0.0872 (inactive)	0.0964 (inactive)	-0.139 (inactive)	-0.499 (inactive)	0.396 (inactive)	0.349 (inactive)	0.883	-0.234	-0.275 (inactive)	-0.216	-0.43	-3.83 (inactive)
C#CCCCON=C1C[C@@H](O)[C@@H](O)[C@@H]2[C@@H]3C(=O)N(Cc4ccccc4)C(=O)[C@@H]3CC[C@H]12	1.02	-1.43 (inactive)	0.582 (inactive)	-0.794 (inactive)	0.495 (inactive)	-1.59 (inactive)	-0.039 (inactive)	-0.923 (inactive)	0.781	-0.256	0.136 (inactive)	-0.102	-0.677	-3.05 (inactive)
CC(=O)OC[C@H]1O[C@H](CCON=C[C@@H](C)[C@H](OCc2ccccc2)C(C)C)C=C[C@@H]1OC(C)=O	-0.374	0.604 (inactive)	-0.81 (inactive)	-0.64 (inactive)	0.0039 (inactive)	-0.399 (inactive)	-0.983 (inactive)	-2.1 (inactive)	-0.429	-0.215	0.72 (inactive)	0.165	-0.219	-4.91 (inactive)
CO[C@@H]1COC(=O)CC=C[C@@H](C)[C@@H]2C=C[C@@H](O)[C@@H](COC(=O)CC=C[C@H]1C)O2	0.234	-1.29 (inactive)	0.604 (inactive)	-1.34 (inactive)	0.683 (inactive)	-2.03 (inactive)	-0.0072 (inactive)	-0.392 (inactive)	-0.501	0.0304	0.794 (inactive)	-0.317	0.328	-0.816 (inactive)
